CHT block = human CHT choline transport inhibition | Q9GZV3 | CHT-expressing cells, membrane potential dye, choline response; stronger effect = lower value | B-score at 10 µM | actives 0.86% (n = 310,000);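 active = B-score over 3 SD under the library average, and starting fluorescence ratio not unusually high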;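 also: choline stimulus applied at its EC90 after an EC20 pre-addition; B-score computed on integrated fluorescence ratio after choline addition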
Target sequence (Q9GZV3 whole entry, looked up): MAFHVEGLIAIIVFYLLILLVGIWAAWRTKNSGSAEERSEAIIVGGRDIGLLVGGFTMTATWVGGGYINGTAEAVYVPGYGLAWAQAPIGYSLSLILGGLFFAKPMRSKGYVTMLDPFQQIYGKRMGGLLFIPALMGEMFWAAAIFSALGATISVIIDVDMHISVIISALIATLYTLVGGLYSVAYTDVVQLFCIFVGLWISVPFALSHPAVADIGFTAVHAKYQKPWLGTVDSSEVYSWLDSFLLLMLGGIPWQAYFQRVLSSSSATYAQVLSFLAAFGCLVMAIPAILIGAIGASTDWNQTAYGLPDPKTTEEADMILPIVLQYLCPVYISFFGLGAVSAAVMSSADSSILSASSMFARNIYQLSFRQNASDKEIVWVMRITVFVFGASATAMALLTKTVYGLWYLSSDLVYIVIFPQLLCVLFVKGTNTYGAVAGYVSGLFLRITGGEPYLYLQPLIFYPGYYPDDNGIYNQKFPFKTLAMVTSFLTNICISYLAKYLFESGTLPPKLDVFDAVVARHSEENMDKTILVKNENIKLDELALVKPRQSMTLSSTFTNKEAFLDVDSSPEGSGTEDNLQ
EP2 mod = modulates human prostaglandin E2 receptor EP2 signaling; P43116; EP2-expressing cells, cAMP HTRF FRET, PGE2 co-stimulation; induction, % at 25 µM; actives 0.83% (n = 260,000);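 active = compounds whose cAMP rise, as percent of the full-agonist control response, exceeds 60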;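 also: rat C6 glioma line stably carrying human EP2 under a CMV promoter; the protocol text gives 20 µM as final concentration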
PGE2 EP2 inh = inhibitors of human EP2 prostaglandin E2 receptor. C6 glioma cells expressing human EP2, cAMP TR-FRET; cells stimulated with saturating PGE2. inhibition, % at 25 µM. actives 0.52% (n = 260,000). AID 1422;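 active = percent inhibition above 40 after rounding to a whole number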;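 also: rat C6 glioma host cells with rolipram phosphodiesterase inhibitor present; the protocol text gives 20 µM as final concentration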
CHT PAM = allosteric activators of human choline transporter CHT; B-score at 10 µM; CHT-expressing cells, membrane potential dye, choline EC20; stronger effect = higher value; LV-AA mutant CHT in HEK293 cells; actives 0.49% (n = 310,000);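 active = initial fluorescence not abnormally high and integrated response B-score, plate-corrected, over 3 SD above library mean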
Hits are given with their value; n = inactive; x = not tested or not shown; ! = repeats disagree. Compounds with a hit are over-represented: about 2% of the library has one in this group of screens.

SMILES	CHT block	EP2 mod	PGE2 EP2 inh	CHT PAM
Cc1cc2cc(CN(Cc3ccccc3)Cc3nnnn3C3CCCC3)c(=O)[nH]c2cc1C	x	71.1	n	x
COc1cccc(C2(NC(=O)c3ccc(Cn4cccn4)o3)CCCC2)c1	x	n	x	x
COc1ccc(C2(C(=O)NCCc3nc(-c4ccncc4)n[nH]3)CCCC2)cc1	x	n	n	x
Cc1cc(C)n2c3c(c(C#N)c2n1)CCCC3	n	n	n	n
CC(C)(C)OC(=O)N1CC=C2C(C#N)=C(N)C(C#N)(C#N)C(c3ccc4c(c3)OCO4)C2C1 (stereo unspecified)	x	n	40.3	x
COc1ccc(C2(O)CCN(CCNC(=O)c3c(F)cccc3F)CC2)cc1	x	n	n	x
COc1cc(C2Nc3c(Cl)cc(Cl)cc3C3C=CCC32)cc(OC)c1OC (stereo unspecified)	x	62	n	x
CC[C@H]1CN(C)[C@@H]2Cc3c([nH]c4ccccc34)C(=O)C[C@H]1[C@H]2C(=O)OC	x	n	52.4	x
CC1CCN(c2nc3c(c(=O)[nH]2)CCN(Cc2cc(F)ccc2F)C3)CC1	x	n	n	x
CCCOc1ccc(C(=O)NNC(=S)NC(C)=O)cc1	n	n	n	n
S=C(Nc1ccc2c(c1)Cc1ccccc1-2)Nc1ccc2c(c1)Cc1ccccc1-2	x	n	55	x
COc1ccc(CC(=O)NCCS(=O)(=O)N2CCN(c3ccccc3)CC2)cc1OC	n	x	x	n
CCOC(=O)c1c(CN2CCN(CCO)CC2)n(C)c2cc(Br)c(OC)cc12	n	n	n	7.7
CN(C)c1ncc(S(=O)(=O)c2ccccc2)c(-c2ccc(Cl)cc2Cl)n1	n	65	x	n
COC(=O)c1ccccc1NC(=O)/C=C/c1ccco1	n	n	n	n
Cc1cccc2cc(CN(Cc3ccc4c(c3)OCO4)Cc3nnnn3C3CCCCC3)c(=O)[nH]c12	x	68.0	n	x
Cc1ccnc(N=Cc2c(O)ccc3oc4c(c23)CCCC4)c1	n	62	n	n
Cc1cc(NS(=O)(=O)c2ccc(NC(=O)c3ccccc3Cl)cc2)nc(C)n1	x	n	n	x
CCc1ccccc1NC(=O)CSc1nc2cc3c(cc2cc1C)OCO3	x	n	n	x
O=C(Cc1cccs1)Nn1c(Cc2cccs2)nc2ccccc2c1=O	-6.74	n	n	n
CC(=O)C1=C(C)NC(SCC(=O)c2ccc(-c3ccccc3)cc2)=C(C#N)C1c1cccnc1 (stereo unspecified)	n	n	49.4	n
O=C(NCc1ccco1)C(c1ccccc1)N(C(=O)Cc1cccs1)c1cccnc1 (stereo unspecified)	n	n	n	n
COc1ccc2cc(CN(Cc3ccccc3)Cc3nnnn3C3CCCCC3)c(=O)[nH]c2c1	x	75.3	n	x
CC(C)(C)C(=O)[C@H]([C@@H](c1ccccc1)N1CCOCC1)N1CCOCC1	x	n	49	x
CCOC(=O)COc1cc([N+](=O)[O-])cc2cccnc12	n	n	n	n
SMILES	CHT block	EP2 mod	PGE2 EP2 inh	CHT PAM
COc1cc(OC)c(NC(C)C(=O)N2CCCC2)cc1Cl (stereo unspecified)	-8.7	n	n	n
CCCC(c1nnnn1Cc1ccccc1)N(Cc1cc2cccc(C)c2[nH]c1=O)C1CCCCC1 (stereo unspecified)	x	69.5	n	x
Cn1c2ccccc2c2cc(C(=O)OCC(=O)N3CC(=O)Nc4ccccc43)sc21	n	n	53	n
O=C(O)[C@H]1CCCC[C@@H]1c1c2ccc(=O)c(O)c-2oc2c(O)c(O)ccc12	x	n	41.7	x
COc1cc2nc(N3CCNCC3)nc(N)c2cc1OC	-8.3	n	n	n
CCOC(=O)C1(CCc2ccccc2)CCN(Cc2cccc3nccnc23)CC1	-11.6	n	n	n
CN(C)S(=O)(=O)c1ccc(Nc2ccc(O)c3c2C(=O)c2c([N+](=O)[O-])ccc(O)c2C3=O)cc1	x	n	58.8	x
COc1ccc2c(c1)CN([C@H](C)[C@@H]1CC[C@@H]3[C@H]4CC[C@H]5C[C@@H](O)CC[C@]5(C)[C@@H]4CC[C@]31C)CO2	x	n	60.7	x
CCc1cc2ccccc2nc1SCC(=O)Nc1ccccc1C(F)(F)F	x	61.2	n	x
Cc1cccnc1C1(O)CCN(C(=O)c2ccc(OC3CSC3)cc2)CC1	x	n	x	x
O=C(CN1CCC(c2ccc3c(c2)OCO3)CC1)NCc1ccccc1	x	n	n	x
COc1ccc(NC(=S)Nc2ccc3nsnc3c2)cc1	n	n	41.7	n
Nc1nc(Nc2ccc(Cl)cc2)nc(NCc2ccco2)c1[N+](=O)[O-]	n	65	n	n
COc1ccc(Nc2nc3nonc3nc2N2CCCCC2)cc1	n	n	n	n
O=[N+]([O-])c1cc(/C=N\Nc2nc(-c3ccccc3)cs2)ccc1O	n	n	48	n
COc1ccc(C(C)=O)cc1CSc1nc2cc(C(=O)O)ccc2c(=O)n1Cc1ccccc1	n	63.7	n	n
c1ccc(CCc2nc(-c3cccnc3)no2)cc1	n	n	n	n
COc1ccc(/C=C2/SC(=S)N(NS(=O)(=O)c3ccc(C)cc3)C2=O)cc1	-5.6	x	x	n
Cc1cc(NC(=O)CSc2nc(C3CC3)nc3sc4c(c23)CCCC4)no1	x	n	47	x
CN1/C(=C/C(=O)CSc2ccccc2C(=O)O)C(C)(C)c2ccccc21	n	n	n	n
N#CCSc1nc2c(cc1C#N)CCCCCC2	n	n	n	n
CCc1nc(SCc2cccnc2)c2c(=O)n(C)c(=O)n(C)c2n1	n	n	n	n
Cc1cccc(-c2nnc(N(C(=O)C3CCC3)C(C)C)s2)c1	x	n	n	x
Cc1cc(NC(=O)Cn2nnc3sc4c(c3c2=O)CCCC4)no1	n	n	n	n
Cc1cccc(NC2=C/C(=N/S(=O)(=O)c3cccs3)c3ccccc3C2=O)c1	n	n	n	n
SMILES	CHT block	EP2 mod	PGE2 EP2 inh	CHT PAM
CCCCOC(=O)CSCC(=O)N1N=C(c2cccs2)CC1c1ccc(F)cc1 (stereo unspecified)	n	n	50	n
Cc1ccc(NC(=O)c2cc(N3C(=O)C=CC3=O)ccc2N2CCOCC2)cc1	x	n	117.7	x
Cc1ccc(Nc2nc(NCc3ccco3)c3ccccc3n2)cc1	n	n	42	n
Cc1nn(CC(=O)NCc2ccc(F)cc2)c(=O)c2cc3sccc3n12	x	n	x	x
c1ccc(CCNc2nc(-c3ccncc3)nc3ccccc23)cc1	n	n	45.8	n
O=S1(=O)CCN(c2ccccc2CC(c2c[nH]c3ccccc23)c2c[nH]c3ccccc23)CC1	x	n	52	x
COC(=O)c1ccc(CSc2nc3c(cnn3-c3ccc(C)c(C)c3)c(=O)[nH]2)o1	n	65	n	n
O=c1c(-c2ccc(Cl)cc2)c[nH]n1-c1ccccc1	n	x	x	n
COc1ccc(-c2cc([C@H](O)[C@@H]3CCCCN3)c3ccccc3n2)cc1	x	n	50.3	x
COc1cccc2c1C(=O)c1c(O)c3c(c(O)c1C2=O)C[C@@](O)(C(=O)CO)C[C@H]3O[C@H]1C[C@@H](N)[C@H](O)[C@@H](C)O1.[W]	x	n	39.8	x
CCn1cc(S(=O)(=O)N(C)Cc2ccc3ncccc3c2)c(C)n1	x	n	n	x
COc1ccc(N(C(=O)Cc2cccs2)C(C(=O)NC2CCCCC2)c2ccco2)cc1 (stereo unspecified)	x	n	n	x
CC(=O)Nc1ccc(C(=O)CSc2nc(C)nc3sc4c(c23)CCC(C)C4)cc1 (stereo unspecified)	x	n	n	x
NC(N)=N/N=C/c1ccc(OCc2ccccc2)cc1	n	n	n	n
O=C(O)C(c1ccccc1)N1C(=O)/C(=C/c2cccs2)SC1=S (stereo unspecified)	n	n	n	n

Screens from PubChem BioAssay.
